A short description of the experiment: M. tuberculosis growth inhibition, HTS (AID 1259417).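 Further: bacteria grown with compound for 5 days at 37 °C.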 To be noted: stronger effect = higher value, concentration not given here.
Where [1] appears, read: M. tuberculosis DsRed fluorescence growth inhibition.
Setting [2] is: M. tuberculosis growth inhibition.

The campaign covered roughly 1,100 compounds. About 760 (69%) were called active. How the calls were made is not given here. The set was probably picked from earlier hits. This is one part of the list.

Turning to `Cc1ccc(-c2nnc(NC(=O)c3ccc([N+](=O)[O-])o3)o2)c(C)c1`, the inhibition (in general, the change of the read-out against control, counted positive when it falls) runs as follows: under setting [1], 97.8% (active); under setting [2], 98.1%.

Regarding `OCCOCCNc1nc(Nc2cccc(F)c2)nc2c1cnn2-c1ccccc1`, the inhibition by setting is: under setting [1], -4.23% (inactive); under setting [2], 4.68%.

As for `COc1cc(CNC(C)c2ccccc2)cc(Cl)c1OCC(=O)Nc1ccccc1` (stereo not given), the inhibition was 29.9% (active) under setting [1] and 19% under setting [2].

For the compound `CC(C)c1ccc(Nc2nnc(SCC(=O)Nc3ncc(S(=O)(=O)c4ccc([N+](=O)[O-])cc4)s3)s2)cc1`, the inhibition is -1.44% (inactive) under setting [1] and -2.42% under setting [2].

Regarding `Cc1nc2ccccn2c1C(=O)NCc1ccc2c(c1)OCO2`, the inhibition was 99.7% (active) under setting [1] and 99.6% under setting [2].

In the case of `Cc1ccc(-c2nnc(NC(=O)c3cc4ccccc4oc3=O)o2)c(C)c1`, the inhibition is 80.8% (active) under setting [1] and 88.6% under setting [2].

As to `COC(=O)COc1ccc(NC(=O)c2cccc(C)c2)cc1`, the inhibition under setting [1] is 68.2% (active) and the inhibition under setting [2] is 87.4%.

As for `COC(=O)C(CC(C)C)NC(=O)/C=C/c1ccccc1Cl` (stereo not given), the inhibition is 11.6% (inactive) under setting [1] and 28.6% under setting [2].

As for `COc1ccc(-c2c(C)[nH]n3c(=O)c(Cc4ccccc4)c(C)nc23)cc1`, the inhibition by setting is: under setting [1], 96.2% (active); under setting [2], 81.3%.

Turning to `COC(=O)CSc1nc2c(c(-c3ccco3)c1C#N)CCCC2`, the inhibition reads like this: under setting [1], 2.74% (inactive); under setting [2], -22.6%.

As to `O=C(OCC#CCSc1nnc(-c2ccc(Br)cc2)o1)c1cccs1`, the inhibition runs as follows: under setting [1], 33.6% (active); under setting [2], 31.6%.

Regarding `CN(Cc1ccccc1)C(=S)NC(=O)c1cccs1`, the inhibition was 23.4% (active) under setting [1] and 33.4% under setting [2].

Turning to `O=C(NNc1nc2c(F)cc(F)cc2s1)c1coc2ccccc2c1=O`, the inhibition runs as follows: under setting [1], -0.752% (inactive); under setting [2], -17.4%.

Consider `CC(NS(=O)(=O)c1cccc(Cl)c1)C(=O)Nc1ccc(Br)cc1F` (stereo not given), for which the inhibition was 11.5% (inactive) under setting [1] and 13.5% under setting [2].

Take `O=C(Nc1sc2c(c1C(=O)Nc1ccccc1)CCC2)c1cccc(Br)c1`: the inhibition is 0.927% (inactive) under setting [1] and -1.38% under setting [2].

Take `N#Cc1ccc(-c2ccc(OCC(=O)Nc3cccnc3)cc2)cc1`: the inhibition was 43% (active) under setting [1] and 88.1% under setting [2].

In the case of `O=C(CC12CC3CC(CC(C3)C1)C2)Nc1ccc(F)c(Cl)c1`, the inhibition by setting is: under setting [1], 98.3% (active); under setting [2], 95.1%.

In the case of `COc1ccc(C(=O)Nc2nnc(C3=COCCO3)o2)cc1`, the inhibition reads like this: under setting [1], -1.74% (inactive); under setting [2], -16.2%.

With `O=C(Nc1nc2c(s1)CCCC2)c1ccc(Br)s1`, the inhibition is, setting by setting: under setting [1], 42.7% (active); under setting [2], 18.9%.

With `Cc1ccc(NC(=O)N2CCC(c3nc4c(nnn4Cc4cccc(Cl)c4)c(=O)[nH]3)CC2)cc1`, the inhibition runs as follows: under setting [1], 97.3% (active); under setting [2], 99.6%.

With `Cc1ccc(-c2[nH]c3ccccc3c2SCCNC(=O)c2cc3ccccc3oc2=O)cc1`, the inhibition under setting [1] is -0.558% (inactive) and the inhibition under setting [2] is -17.6%.

As to `CC(=O)N1CCN(c2ccc(NC(=S)NC(=O)c3cc4ccccc4o3)cc2)CC1`, the inhibition is, setting by setting: under setting [1], 3.83% (inactive); under setting [2], -6.94%.

On to `CCN(CC)c1ccc(NC(=S)NCc2ccc(Cl)cc2)cc1`, for which the inhibition is, setting by setting: under setting [1], 72.5% (active); under setting [2], 88.7%.

Turning to `CN(C)c1ccc(Nc2ncnc3ccc(Br)cc23)cc1`, the inhibition reads like this: under setting [1], 100% (active); under setting [2], 99.4%.

As to `Cc1cccc(N2CCN(C3=NC(=O)C(=C4CCCCC4)S3)CC2)c1`, the inhibition by setting is: under setting [1], 84.8% (active); under setting [2], 77.9%.

Turning to `O=C(COc1ccc(Cl)cc1)Nc1ccc(N2CCN(C(=O)c3ccco3)CC2)c(Cl)c1`, the inhibition under setting [1] was 0.893% (inactive) and the inhibition under setting [2] came out at -16.5%.

On to `N#Cc1ccccc1NC(=O)CSc1nc2cc3ccccc3cc2[nH]1`, for which the inhibition was 2.65% (inactive) under setting [1] and 10.4% under setting [2].

With `COc1cccc(-c2nnc(NC(=O)c3cccc(F)c3)o2)c1`, the inhibition by setting is: under setting [1], 89.3% (active); under setting [2], 93.2%.

`CC1=NN(c2nc(-c3ccc(Cl)cc3)cs2)C(=O)C1C` (stereo not given): the inhibition is, setting by setting: under setting [1], 4.11% (inactive); under setting [2], 7.17%.

Turning to `Cn1c(Sc2ccc([N+](=O)[O-])c3cccnc23)nnc1-c1ccccc1`, the inhibition runs as follows: under setting [1], 12% (inactive); under setting [2], 20.3%.

For `Cc1c(Cc2ccccc2)c(NCCCO)n2c(nc3ccccc32)c1C#N`, the inhibition is 97.8% (active) under setting [1] and 87.9% under setting [2].

On to `Cc1ccc(-c2nnc3sc(Cc4ccccc4)nn23)cc1`, for which the inhibition is, setting by setting: under setting [1], 100% (active); under setting [2], 99.4%.

`O=C1CC(c2ccc(Cl)cc2)CC2=C1C(c1ccc(C(F)(F)F)cc1)Nc1ccccc1N2` (stereo not given): the inhibition was -1.45% (inactive) under setting [1] and -10.1% under setting [2].

`N=c1sc(/C=C2\C=Nc3ccccc32)c(O)n1-c1nccs1`: the inhibition is 97.2% (active) under setting [1] and 94.9% under setting [2].

Take `CCOC(=O)C1CCN(C2=NC(=O)C(=Cc3ccc(Cl)cc3Cl)S2)CC1`: the inhibition is 51.5% (active) under setting [1] and 55.8% under setting [2].

Take `O=C(Nc1nnc(-c2ccc(Br)cc2)o1)c1ccccc1F`: the inhibition is 80.9% (active) under setting [1] and 94.2% under setting [2].

Turning to `COc1ccc(OC)c(NC(=O)c2cc3cc(Cl)ccc3oc2=O)c1`, the inhibition is 12.1% (inactive) under setting [1] and 21.1% under setting [2].

Consider `O=C1c2cccc3cccc(c23)C(=O)N1c1ccc2[nH]c(=O)[nH]c2c1`, for which the inhibition is 36.4% (active) under setting [1] and 63.9% under setting [2].

For `Cc1sc2ncn(C(C)C(=O)OC3CCCCC3)c(=O)c2c1C` (stereo not given), the inhibition is, setting by setting: under setting [1], 6.18% (inactive); under setting [2], 8.72%.

With `COC(=O)COc1ccc2c(=O)c(Oc3ccccc3)c(C)oc2c1`, the inhibition is 77.7% (active) under setting [1] and 88.9% under setting [2].

As to `CCSc1ccc(C(=O)Nc2nnc(-c3ccco3)o2)cc1`, the inhibition was 83.8% (active) under setting [1] and 91.8% under setting [2].

Consider `O=C1c2cccc3cccc(c23)C(=O)N1CC1CCN(CC(O)COc2ccc3ccccc3c2)CC1` (stereo not given), for which the inhibition by setting is: under setting [1], 37.2% (active); under setting [2], 31.4%.

Consider `Oc1ccc(-c2nc3cc4ccccc4cc3nc2-c2ccccc2)cc1`, for which the inhibition is, setting by setting: under setting [1], 19.6% (active); under setting [2], 37.8%.

As to `O=C(Nc1nnc(-c2ccc(Cl)s2)o1)c1ccc([N+](=O)[O-])o1`, the inhibition is, setting by setting: under setting [1], 95.4% (active); under setting [2], 87.9%.

`CSc1nsc(SCC(=O)Nc2ccc(OC(C)=O)cc2)n1`: the inhibition is 8.33% (inactive) under setting [1] and 24.6% under setting [2].

In the case of `Cc1c(Cc2ccc(Cl)cc2)c(NCCCN(C)C)n2c(nc3ccccc32)c1C#N`, the inhibition runs as follows: under setting [1], 14.4% (inactive); under setting [2], -9.38%.

As to `Cc1ccc(C(=O)N2CCN(c3ccc(NC(=O)COc4c(C)cc(C)cc4Br)cc3)CC2)cc1`, the inhibition under setting [1] is -0.254% (inactive) and the inhibition under setting [2] is -20.4%.

Turning to `CCOC(=O)CSc1ncnc2c1cnn2-c1ccc(C)cc1C`, the inhibition was 39.4% (active) under setting [1] and 77.1% under setting [2].

As for `CCOC(=O)C(C)Sc1ncnc2c1nnn2Cc1ccc(F)cc1` (stereo not given), the inhibition is 2.2% (inactive) under setting [1] and 19% under setting [2].

As to `CCOC(=O)C(C)Sc1ncnc2c1cnn2-c1ccc(F)cc1` (stereo not given), the inhibition is, setting by setting: under setting [1], 26.4% (active); under setting [2], 87.2%.

On to `CN(Cc1nc2ccccc2c(=O)[nH]1)Cc1nc2ccsc2c(=O)[nH]1`, for which the inhibition reads like this: under setting [1], 97.2% (active); under setting [2], 96.7%.

As for `O=C(OCC(=O)c1c[nH]c2ccccc12)c1ccc([N+](=O)[O-])s1`, the inhibition is, setting by setting: under setting [1], 61.6% (active); under setting [2], 52.7%.

For the compound `CC(=O)Oc1cccc2ccc(C=Cc3ccc(F)cc3)nc12`, the inhibition runs as follows: under setting [1], 86.6% (active); under setting [2], 89.9%.

As to `CC(NC(=O)Nc1cccc(C(F)(F)F)c1)C1CC2CCC1C2` (stereo not given), the inhibition is, setting by setting: under setting [1], 98.8% (active); under setting [2], 99.4%.

As for `Cc1cccc(NC(=O)c2cc(-c3cccs3)nc3ccccc23)n1`, the inhibition under setting [1] was 8.52% (inactive) and the inhibition under setting [2] was 22.7%.
